According to PubChem BioAssay (NCATS):
Inconclusive results are not listed. Calls of active or inactive are those of the source. Calls follow the shape of the dose curve; as a rule, active = well fitted cell-killing curve with a large enough effect; inconclusive = small, poorly fitted or top-dose-only effect; inactive = flat fitted curve, though single readings scatter.

How the values were obtained:
[1] = Cell Viability - LYMP2-025 (AID 976); settings: LYMP2-025 lymphoblastoid cell viability; series mostly up to 92.2 µM
Outline: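 Human lymphoblastoid LYMP2-025 cells, 2500/well, exposed 24 h at 37 C in complete medium in 1536-well qHTS. Viability as cellular ATP by CellTiter-Glo luminescence; AC50 from Hill fits of concentration-response data.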

[2] = Cell Viability - LYMP2-002 (AID 977); settings: LYMP2-002 lymphoblastoid cell viability, qHTS; series mostly up to 92.2 µM
Outline: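 Luminescent ATP readout (CellTiter-Glo, 30 min room temperature) after 24 h compound exposure at 37 C of a human lymphoblastoid line, 2500 cells/well. AC50 values derived by standard Hill fitting of qHTS concentration-response data.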

[3] = Cell Viability - LYMP2-006 (AID 978); settings: LYMP2-006 lymphoblastoid cell viability, qHTS; series mostly up to 92.2 µM; also: nearly all actives have a fitted effect of over 60% in size
Outline: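 Cells are seeded at 2500 per well and rested 5 hr at 37 C. Compounds are added across a concentration series for 24 hr at 37 C, after which ATP is quantified by luciferase luminescence.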

[4] = Cell Viability - LYMP2-007 (AID 979); settings: LYMP2-007 lymphoblastoid cell viability; series mostly up to 92.2 µM;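 also: cells exposed to compound for 24 h before reading; nearly all actives have a fitted effect of over 60% in size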
Outline: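 Human lymphoblastoid LYMP2-007 cells (2500/well) preincubated 5 h at 37 C, then treated 24 h at 37 C in complete medium. Viability by CellTiter-Glo ATP luminescence after 30 min at room temperature; AC50 from Hill fits.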

[5] = Cell Viability - LYMP2-008 (AID 980); settings: LYMP2-008 lymphoblastoid cell viability, qHTS; series mostly up to 92.2 µM; also: nearly all actives have a fitted effect of over 60% in size
Outline: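 LYMP2-008 lymphoblastoid cells (2500/well) plated 5 h, then treated 24 h at 37 C in complete medium. Viability read as intracellular ATP by CellTiter-Glo luminescence after 30 min at room temperature; AC50 from Hill fits.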

[6] = Cell Viability - LYMP2-010 (AID 981); settings: LYMP2-010 lymphoblastoid cell viability, qHTS; series mostly up to 92.2 µM; also: nearly all actives have a fitted effect of over 55% in size
Outline: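 Human lymphoblastoid LYMP2-010 cells (2500/well) treated 24 h at 37 C in complete medium; viability read as intracellular ATP by CellTiter-Glo luminescence. AC50 from Hill fits of concentration-response data; tetraoctylammonium bromide positive control.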

[7] = Cell Viability - LYMP2-012 (AID 982); settings: LYMP2-012 lymphoblastoid cell viability qHTS; series mostly up to 92.2 µM;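 also: cellular ATP by luciferase luminescence where a drop means cytotoxicity; cells exposed to compound for one day before reading; nearly all actives have a fitted effect of over 55% in size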
Text: NIH Chemical Genomics Center [NCGC]
NIH Molecular Libraries Screening Centers Network [MLSCN]
National Institutes of Environmental Health Sciences [NIEHS]
National Toxicology Program [NTP]
We have developed a 1536-well cell-based assay for quantitative high throughput screening (qHTS) against a number of cell lines to determine in vitro cytotoxicity of small molecules. This particular assay uses a human lymphoblastoid cell line (LYMP2-012) purchased from Coriell Institute for Medical Research.
NCGC Assay Protocol Summary:
The CellTiter-Glo luminescent cell viability assay (Promega) is a homogeneous method to measure the number of viable cells in culture. The end point readout of this assay is based on quantitation of intracellular ATP, an indicator of metabolic activity, using the luciferase reaction. Luciferase catalyzes the oxidation of beetle Luciferin to oxyluciferin and light in the presence of ATP. The luminescent signal is proportional to amount of ATP present.
Using the CellTiter-Glo luminescent cell viability assay, the amount of cellular ATP was measured in the lymphoblastoid cell line with complete culture medium following compound treatment for 24 hours. The assay was performed in opaque white Kalypsys 1536-well plates. In the screen, tetraoctylammonium bromide was used as positive control. Library compounds were measured for their ability to cause acute toxicity in the cell line, as reflected by a decrease in intracellular ATP levels, in a concentration-dependent manner. […] AC50 values were determined from concentration-response data modeled with the standard Hill equation.
qHTS protocol for CellTiter Glo lymphoblastoid cellular assay
[Step] [Parameter] [Value] [Description]
1. Reagent; 5 uL; 2500 lymphoblastoid cells/well
2. Time; 5 hr; 37 C incubation
4. Controls; 23 nL; Tetraoctylammonium bromide 6.4pM to 92 uM
5. Time; 24 hr; 37 C incubation
6. Reagent; 5 uL; CellTiter Glo reagent
7. Time; 30 min; Room Temperature
8. Detection; Luminescence; Viewlux plate reader
Keywords: cell viability, cytotoxicity, lymphoblastoid cell line, luminescence, NTPHTS, NTPHTS_NCGC, NIEHS, DSSTox, MLSMR, MLSCN, NIH Roadmap, qHTS, NCGC

[8] = Cell Viability - LYMP2-014 (AID 983); settings: LYMP2-014 lymphoblastoid cells, viability qHTS; series mostly up to 92.2 µM; also: nearly all actives have a fitted effect of over 50% in size
Outline: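 LYMP2-014 human lymphoblastoid cells, 2500/well, treated 24 h at 37 C in complete medium; viability by CellTiter-Glo ATP luminescence after 30 min at room temperature. AC50 from Hill fits of qHTS concentration-response; tetraoctylammonium bromide positive control.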

[9] = Cell Viability - LYMP2-016 (AID 984); settings: LYMP2-016 lymphoblastoid cell viability, qHTS; series mostly up to 92.2 µM; also: nearly all actives have a fitted effect of over 55% in size
Outline: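 Cells were seeded at 2500 per well and rested 5 hr before a 24 hr compound exposure at 37 C. Viability was then gauged as cellular ATP by luciferase luminescence, with AC50 values fitted to the Hill equation.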

[10] = Cell Viability - LYMP2-018 (AID 985); settings: LYMP2-018 lymphoblastoid cells, viability (qHTS); series mostly up to 92.2 µM; also: nearly all actives have a fitted effect of over 50% in size
Outline: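 Human lymphoblastoid LYMP2-018 cells, 2500/well, settled 5 hr at 37 C then exposed to compound 24 hr at 37 C; intracellular ATP measured by CellTiter-Glo luminescence. AC50 from Hill-equation concentration-response fits.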

Measured: outcome

COC(C)=O
inactive: all assays above

CN(C)Cc1ccccc1
inactive: all assays above

CCCCCCCCCC(=O)O
inactive: all assays above

O=C(O)CC(O)(CC(=O)O)C(=O)O
not listed: [4] | [5] | [6]
inactive: all other assays above

C=Cc1ccccc1
not listed: [7] | [8]
inactive: all other assays above
